Data as given in PubChem BioAssay (EPA / NIEHS).
Results filed as inconclusive are left out. Active and inactive are the calls of the source. The calls were made as follows, unless noted: active = hit-call score of the fitted dose curve at least 0.9, where 1 is the maximum; inconclusive = response in the unintended direction; inactive = score below 0.9.

Key:
[1] = CCTE_Shafer_MEA_dev_per_burst_interspike_interval: CCTE's Neural Network Formation Assay for Burst Interspike Interval, Shafer Lab (AID 2284044; active = hit-call score of the fitted dose curve at least 0.9, where 1 is the maximum; inactive = score below 0.9;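 also: mean spike spacing inside bursts as AUC over recordings on days 5 7 9 12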;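 as to AC50: potency for a decrease of within-burst interspike interval below DMSO level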)
Method in brief: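 Rat cortical primary cultures, 16 electrodes/well; compound from plating, renewed with full media change DIV 5 and 9. Spikes via adaptive detector; per-burst ISI well-mean over active bursting electrodes; AUC of DIV 5/7/9/12 recordings; loss-direction fit vs DMSO.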

[2] = CCTE_Shafer_MEA_dev_burst_duration_mean: CCTE's Neural Network Formation Assay for Mean Burst Duration, Shafer Lab (AID 2284045; active = hit-call score of the fitted dose curve at least 0.9, where 1 is the maximum; inactive = score below 0.9;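 as to AC50: curve fitted for loss meaning shorter burst duration than DMSO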)
Method in brief: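 Mean single-electrode burst duration (first to last spike), averaged over bursting electrodes per well, then integrated as area-under-curve across recordings at days 5, 7, 9 and 12. Rat cortical cultures on MEAs, compound present from plating, refreshed at feeds.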

[3] = CCTE_Shafer_MEA_dev_interburst_interval_mean: CCTE's Neural Network Formation Assay for Mean Interburst Interval, Shafer Lab (AID 2284046; active = hit-call score of the fitted dose curve at least 0.9, where 1 is the maximum; inactive = score below 0.9;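 also: well-mean interburst interval of bursting electrodes as AUC over four recording days; curve fitted for decrease in interburst interval relative to DMSO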)
Method in brief: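 Network formation assay in primary rat cortical cultures, exposed from DIV 0 to 12. Mean interburst interval per well, integrated as AUC over four recordings.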

[4] = CCTE_Shafer_MEA_dev_inter_network_spike_interval_mean: CCTE's Neural Network Formation Assay for Mean Inter-network Spike Interval, Shafer Lab (AID 2284047; active = hit-call score of the fitted dose curve at least 0.9, where 1 is the maximum; inactive = score below 0.9;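 as to AC50: potency for a decrease in mean inter-network spike interval below DMSO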)
Method in brief: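 Compound was given at plating to primary rat cortical neurons and renewed with full medium changes on DIV 5 and 9. Extracellular activity was recorded on days 5, 7, 9, 12; AUC values were fitted for loss relative to DMSO control.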

[5] = CCTE_Shafer_MEA_dev_network_spike_number: CCTE's Neural Network Formation Assay for Number of Network Spikes, Shafer Lab (AID 2284048; active = hit-call score of the fitted dose curve at least 0.9, where 1 is the maximum; inactive = score below 0.9;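 also: synchronized bursts across electrodes counted on days 5 7 9 12 and integrated as AUC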;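 as to AC50: fit as a loss of signal meaning fewer network spikes than DMSO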)
Method in brief: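 Number of network spikes (coordinated firing across electrodes) recorded on days 5, 7, 9 and 12 and summarised as area under the curve. Rat cortical cultures on MEA, continuous compound exposure with full medium/treatment exchange at DIV 5 and 9.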

[6] = CCTE_Shafer_MEA_dev_network_spike_peak: CCTE's Neural Network Formation Assay for Mean Number of Electrodes in Network Spike, Shafer Lab (AID 2284049; active = hit-call score of the fitted dose curve at least 0.9, where 1 is the maximum; inactive = score below 0.9;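 as to AC50: fitted for loss of signal meaning fewer electrodes in network spikes than DMSO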)
Method in brief: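 Rat cortical primary culture, 1.5 x 10^5 cells/well, 48-well MEA (16 electrodes/well). Dosing day 0 through DIV 12, full media/compound exchange DIV 5, 9. AxIS adaptive spike detection; AUC over days 5/7/9/12; loss-of-signal vs DMSO.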

[7] = CCTE_Shafer_MEA_dev_spike_duration_mean: CCTE's Neural Network Formation Assay for Mean Spike Duration, Shafer Lab (AID 2284051; active = hit-call score of the fitted dose curve at least 0.9, where 1 is the maximum; inactive = score below 0.9;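 also: mean network spike duration pooled as area under curve over DIV 5 to 12 recordings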;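 as to AC50: potency for a decrease in mean network spike duration versus DMSO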)
Method in brief: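 With DMSO as baseline, loss of mean network spike duration was scored from extracellular recordings of rat cortical neurons on MEA plates. Exposure spanned plating to DIV 12; the four recording days were collapsed into one AUC value.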

[8] = CCTE_Shafer_MEA_dev_network_spike_duration_std: CCTE's Neural Network Formation Assay for Standard Deviation of Network Spike Duration, Shafer Lab (AID 2284052; active = hit-call score of the fitted dose curve at least 0.9, where 1 is the maximum; inactive = score below 0.9;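 also: hits are decreases in network spike duration SD versus DMSO vehicle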)
Method in brief: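 Developing networks of rat cortical neurons were exposed over twelve days in vitro on 48-well MEA plates. Trapezoidal AUC of recordings (DIV 5–12) was analysed for signal loss relative to DMSO vehicle.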

[9] = CCTE_Shafer_MEA_dev_per_network_spike_spike_number_mean: CCTE's Neural Network Formation Assay for Mean Number of Spikes in a Network Spike, Shafer Lab (AID 2284053; active = hit-call score of the fitted dose curve at least 0.9, where 1 is the maximum; inactive = score below 0.9;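 as to AC50: fitted as decrease in spikes per network spike relative to DMSO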)
Method in brief: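 First, rat cortical cells (1.5 x 10^5/well) were seeded onto MEA wells; second, dosing began at plating and was refreshed on DIV 5 and 9; finally, network-spike spike counts across DIV 5–12 were summarized as AUC.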

[10] = CCTE_Shafer_MEA_dev_per_network_spike_spike_percent: CCTE's Neural Network Formation Assay for Percent of Spikes in a Network Spike, Shafer Lab (AID 2284054; active = hit-call score of the fitted dose curve at least 0.9, where 1 is the maximum; inactive = score below 0.9)
Method in brief: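 Metric: fraction of spikes falling in a 0.05 s window at network-spike peaks. Recordings were made on days 5, 7, 9 and 12 and collapsed by trapezoidal AUC. Cultures were rat cortical neurons on MEA plates, dosed continuously from plating, re-dosed at media changes.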

[11] = CCTE_Shafer_MEA_dev_LDH: CCTE's Lactate Dehydrogenase Assay for Cytotoxicity in the Neural Network Formation Assay, Shafer Lab (AID 2284068);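 also: exposure for twelve days from plating with re-dosing on DIV 5 and 9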
Method in brief: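 Developing rat cortical networks on MEA plates are exposed to compound for 12 days from plating. LDH activity is measured spectrophotometrically, with DMSO as baseline.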

[12] = CCTE_Shafer_MEA_dev_AB: CCTE's Alamar Blue Assay for Cytotoxicity in the Neural Network Formation Assay, Shafer Lab (AID 2284083);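 also: resazurin reduction fluorescence as viability of cultured neurons; twelve days of exposure from plating with re-dosing on DIV 5 and 9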
Method in brief: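 Cytotoxicity companion to the developmental MEA: primary rat cortical neurons, 12-day exposure starting day 0, compound refreshed DIV 5 and 9; resazurin fluorescence, fitted against DMSO vehicle.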

[13] = CCTE_Shafer_MEA_dev_mutual_information_norm: CCTE's Neural Network Formation Assay for Mutual Information Normalization, Shafer Lab (AID 2284091; active = hit-call score of the fitted dose curve at least 0.9, where 1 is the maximum; inactive = score below 0.9;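 as to AC50: mutual information between electrodes summarised as area under curve across four recording days; potency is for a decrease in mutual information relative to DMSO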)
Method in brief: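 Shared information across electrodes, tracked on days 5, 7, 9 and 12 of network development and collapsed as trapezoidal area under the curve. Rat cortical cultures were treated continuously from plating, with treatment renewed at feeds on DIV 5 and 9; DMSO baseline, negative-direction fit.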

[14] = CCTE_Shafer_MEA_dev_correlation_coefficient_mean: CCTE's Neural Network Formation Assay for Mean Correlation Coefficient, Shafer Lab (AID 2284093; active = hit-call score of the fitted dose curve at least 0.9, where 1 is the maximum; inactive = score below 0.9;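 as to AC50: well mean pairwise spike train correlation integrated as AUC over recording days 5 to 12; potency fitted for loss of correlation relative to DMSO vehicle wells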)
Method in brief: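 Extracellular firing from rat cortical networks on 48-well MEAs, DMSO-referenced, negative fitting direction. Compound present from plating to DIV12; mean pairwise correlation per well integrated over DIV5–12 recordings by trapezoidal AUC.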

[15] = IUF_NPC1b_proliferation_BrdU_72hr: Leibniz Research Institute for Environmental Medicine (IUF) 72-hour Neural Progenitor Cell Bromodeoxyuridine (BrdU) Proliferation Assay (NPC1b) (AID 2284207; active = hit-call score of the fitted dose curve at least 0.9, where 1 is the maximum; inactive = score below 0.9)
Method in brief: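 Human fetal cortex-derived (GW 16-19) neural progenitor spheres, 0.25-0.35 mm, one per well in EGF/FGF proliferation medium, exposed to compound for 72 h at 37C, pH 7.2-7.6. BrdU incorporation over the final 16 h read by luminescence ELISA, relative to DMSO.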

[16] = IUF_NPC1a_proliferation_area_72hr: Leibniz Research Institute for Environmental Medicine (IUF) 72-hour Neural Progenitor Cell Proliferation Area Assay (NPC1a) (AID 2284208; active = hit-call score of the fitted dose curve at least 0.9, where 1 is the maximum; inactive = score below 0.9)
Method in brief: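 Read-out: increase in sphere area over 72 h by automated phase-contrast imaging, fitted in positive direction versus DMSO baseline. One hNPC sphere (0.25-0.35 mm) per well in EGF/FGF medium; growth-factor withdrawal served as positive control.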

[17] = CCTE_Shafer_MEA_acute_AB: CCTE's Alamar Blue Assay for Cytotoxicity in the Neural Acute Assay, Shafer Lab (AID 2284069);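 also: active compounds lower the viability signal compared with DMSO wells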
Method in brief: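 Cytotoxicity endpoint for acute MEA exposures of primary rat cortical neurons on day 13 or 15. Resazurin reduction is read fluorescently at 544/590 nm, with DMSO as the negative-control baseline.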

[18] = CCTE_Shafer_MEA_acute_LDH: CCTE's Lactate Dehydrogenase Assay for Cytotoxicity in the Neural Acute Assay, Shafer Lab (AID 2284086);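 also: active means LDH release rises above DMSO vehicle level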
Method in brief: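 LDH absorbance at 490 nm in medium taken right after 40-min compound exposure; rat primary cortical neuron networks on MEA plates, days post-plating 13 or 15. Increase over DMSO baseline scored as cytotoxicity.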

DIO2 (gene 1734) = experiment: CCTE_GLTED_hDIO2: CCTE's human Deiodinase 2 (DIO2) Inhibition Assay, Great Lakes Toxicology and Ecology Division (GLTED) Lab (AID 2284050)
Method in brief: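 Readout: absorbance from Sandell-Kolthoff detection of free iodide released by human DIO2 during a 3 h incubation with chemical. Cell-free format, n=3; activity fitted relative to DMSO negative control.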

DIO3 (gene 1735) = experiment: CCTE_GLTED_hDIO3: CCTE's human Deiodinase 3 (DIO3) Inhibition Assay, Great Lakes Toxicology and Ecology Division (GLTED) Lab (AID 2284055);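 also: potency is for inhibition seen as loss of released iodide signal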
Method in brief: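 hDIO3 (adenovirus-expressed) + test chemical, 3 h incubation; free iodide quantified by Sandell-Kolthoff reaction, absorbance read-out. DMSO negative control, n=3.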

Measured: AC50

N#Cc1ccc(CC(=NNC(=O)Nc2ccc(OC(F)(F)F)cc2)c2cccc(C(F)(F)F)c2)cc1
active: [1] 0.301 µM | [2] 0.358 µM | [3] 0.0632 µM | [4] 0.634 µM | [5] 0.763 µM | [6] 1.12 µM | [7] 0.685 µM | [8] 0.525 µM | [9] 1.08 µM | [11] 15 µM | [13] 0.672 µM | [14] 2.8 µM
inactive: [10] | [12] | [15] | [16]

CCCCCCCCC=O
inactive: [17] | [18]

C=C[Si](OCC)(OCC)OCC
inactive: [17] | [18]

CCC(=O)OCc1ccccc1
inactive: [18]

CCCCCCCCCCCCCCCC(=O)OC[C@H](O)[C@H]1OC(=O)C(O)=C1O
active: DIO2 (gene 1734) 27.5 µM | DIO3 (gene 1735) 4.09 µM

c1ccc2c(c1)c1cccc3ccc4cccc2c4c31
active: [4] 18.6 µM
inactive: [1] | [2] | [3] | [5] | [6] | [7] | [8] | [9] | [10] | [11] | [12] | [13] | [14]

COc1cc(C=O)ccc1OC(=O)C(C)C
inactive: [18]

OC1OC[C@@H](O)[C@H](O)[C@H]1O (some centres not stated)
inactive: [18]

OC[C@H]1O[C@H](O[C@]2(CCl)O[C@H](CCl)[C@@H](O)[C@@H]2O)[C@H](O)[C@@H](O)[C@H]1Cl
inactive: [17] | [18]

O=Nc1ccc(Nc2ccccc2)cc1
active: DIO2 (gene 1734) 64.2 µM | DIO3 (gene 1735) 55.1 µM

C[C@H]1C[C@@H]2[C@H]([C@@H](O)C[C@@]3(C)[C@H]2CC[C@]3(O)C(=O)CO)[C@@]2(C)C=CC(=O)C=C12
inactive: [17] | [18]

CC[Si](OC(C)=O)(OC(C)=O)OC(C)=O
inactive: [18]

CCCCCCCCCCCCN
inactive: DIO2 (gene 1734)
active: DIO3 (gene 1735) 141 µM

Cc1cc(C2(c3cc(C)c(O)cc3C)OS(=O)(=O)c3ccccc32)c(C)cc1O
inactive: [17] | [18]

CC(C)=CCCC(C)=CCCC(C)=CCO
active: DIO2 (gene 1734) 28.5 µM | DIO3 (gene 1735) 17.9 µM

C=CCOC(=O)CCC1CCCCC1
inactive: [18]

CC(=O)OCCC(C)CC(C)(C)C (configuration not stated)
inactive: [18]

CCCCCCCCCCCCCC(=O)O
active: DIO2 (gene 1734) 100 µM | DIO3 (gene 1735) 156 µM

CC(=O)[C@H]1CC[C@H]2[C@@H]3CC=C4C[C@@H](O)CC[C@]4(C)[C@H]3CC[C@]12C
inactive: [18]

NCCNCCN
inactive: [17] | [18]

CC(C)(COC(=O)c1ccccc1)COC(=O)c1ccccc1
inactive: [17] | [18]

CN(C)C(=N)N=C(N)N
inactive: [1] | [2] | [3] | [4] | [5] | [6] | [7] | [8] | [9] | [10] | [11] | [12] | [18] | [13] | [14] | [15] | [16]

CCC(=O)/C=C/C1C(C)=CCCC1(C)C (configuration not stated)
active: DIO2 (gene 1734) 93.1 µM | DIO3 (gene 1735) 56.6 µM

O=C(Oc1ccccc1)c1ccc(O)cc1
active: DIO2 (gene 1734) 72.2 µM | DIO3 (gene 1735) 52.9 µM
